Target: Short transient receptor potential channel 6 (Mus musculus) (UniProt Q61143)
Assay: potency of TRPC6 cation channel blockers – HEK293 cells, membrane potential dye, set 2, SAR follow-up (AID 504885)
Conditions: acetylcholine-stimulated; series mostly up to 20 µM; fluorescence ratio, lower = inhibition: at the top concentration;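 active = TRPC6 cation channel blocked by over 30% at any dose tested, plus a fitted dose response curve; inactive = the rest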

Chain of Short transient receptor potential channel 6 (Mus musculus) (Q61143 whole entry, looked up): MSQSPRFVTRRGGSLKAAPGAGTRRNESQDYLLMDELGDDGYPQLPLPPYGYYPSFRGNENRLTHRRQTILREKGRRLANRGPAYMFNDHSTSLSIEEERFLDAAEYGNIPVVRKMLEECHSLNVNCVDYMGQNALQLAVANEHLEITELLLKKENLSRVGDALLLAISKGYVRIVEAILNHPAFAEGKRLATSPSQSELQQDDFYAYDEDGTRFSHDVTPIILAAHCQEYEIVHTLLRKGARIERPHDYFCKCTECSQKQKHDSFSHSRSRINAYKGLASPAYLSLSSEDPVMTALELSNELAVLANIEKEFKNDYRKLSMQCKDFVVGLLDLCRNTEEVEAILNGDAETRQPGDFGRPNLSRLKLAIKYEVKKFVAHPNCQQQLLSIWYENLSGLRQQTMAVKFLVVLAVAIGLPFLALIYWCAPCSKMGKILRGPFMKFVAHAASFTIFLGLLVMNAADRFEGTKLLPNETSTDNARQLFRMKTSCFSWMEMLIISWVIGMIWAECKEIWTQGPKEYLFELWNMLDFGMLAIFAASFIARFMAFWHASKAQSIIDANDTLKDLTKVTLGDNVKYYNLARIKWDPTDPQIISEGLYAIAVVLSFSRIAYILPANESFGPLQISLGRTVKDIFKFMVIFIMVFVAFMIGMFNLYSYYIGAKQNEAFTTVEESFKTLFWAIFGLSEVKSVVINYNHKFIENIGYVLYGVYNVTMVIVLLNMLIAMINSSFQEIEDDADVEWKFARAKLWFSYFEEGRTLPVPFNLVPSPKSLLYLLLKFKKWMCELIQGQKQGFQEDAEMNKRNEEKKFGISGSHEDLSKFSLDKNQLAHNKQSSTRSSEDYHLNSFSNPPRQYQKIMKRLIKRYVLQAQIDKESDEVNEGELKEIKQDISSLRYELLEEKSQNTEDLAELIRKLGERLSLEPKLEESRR

Fluorescence ratio, lower = inhibition, inactive:
CSCc1cc(N(C)c2ccccc2)nc(-c2ccccn2)n1 17.8, CSCc1cc(N2CCOCC2)nc(-c2ccccn2)n1 22, CN1CCN(Cc2ccc3nsnc3c2)CC1CCO (stereo not given) 23.7, Cc1ccc(C)c(N2CCN(C(=O)c3ccc4nsnc4c3)CC2)c1 18.7, Clc1ccc(SCc2cc(N3CCCCC3)nc(-c3ccccn3)n2)cc1 19.2, Cc1cccc(CN2CCN(Cc3ccc4nsnc4c3)CC2CCO)n1 (stereo not given) 20.3, CC(C)CCN1CCN(Cc2ccc3nsnc3c2)CC1CCO (stereo not given) 16.6, CC(C)CN1CCN(Cc2ccc3nsnc3c2)CC1CCO (stereo not given) 17.5, OCCC1CN(Cc2ccc3nsnc3c2)CCN1CCCc1ccccc1 (stereo not given) 12.4, O=S(=O)(Cc1cc(N2CCOCC2)nc(-c2ccccn2)n1)c1ccccc1 21.7, O=S(=O)(Cc1cc(N2CCN(c3ccccc3)CC2)nc(-c2ccccn2)n1)c1ccccc1 24, CC(C)N1CCC(N2CCN(Cc3ccc4nsnc4c3)CC2CCO)CC1 (stereo not given) 22, CC(C)N1CCN(Cc2ccc3nsnc3c2)CC1CCO (stereo not given) 20.9, CN1CCC(N2CCN(Cc3ccc4nsnc4c3)CC2CCO)CC1 (stereo not given) 24.3, Cc1ccccc1CN1CCN(Cc2ccc3nsnc3c2)CC1CCO (stereo not given) 17.6
